Growth data for 9 compounds are collected here from PubChem BioAssay (NCI).

SMILES strings stand for the structures. This is part of a sample that, as a whole, favours compounds with a hit. Of some 83,000 tested, about 20% had one in any assay.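 Percent growth is the endpoint: 0 to 100 indicates growth inhibition (40 means 60% inhibition), 0 means no net growth, and negative values indicate cell death.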 Unmarked numbers belong to inactive results. Calls of active or inactive are those of the source. Rule for the calls: active = growth percent below 10; inactive = the rest.

Common to all, as to assay: NCI-60 one-dose screen, 48 h (100 = growth as untreated, 0 = no growth, -100 = all killed)
Common to all, as to details: 10 µM unless noted

Experiment [1] has as its system DU-145 prostate.
For experiment [2], the system named is K-562 leukemia.
Experiment [3] deals with MALME-3M melanoma.
For experiment [4], the system named is MDA-MB-231 breast.
The subject of experiment [5] is RXF 393 renal.
In experiment [6] the test system is SF-268 CNS.
Experiment [7] has as its system SF-295 CNS.
Experiment [8] deals with SF-539 CNS.
The subject of experiment [9] is UACC-257 melanoma.
The test system of experiment [10] is HCT-15 colon.
The subject of experiment [11] is HT29 colon.
Experiment [12] relates to SNB-75 CNS.
The test system of experiment [13] is SNB-19 CNS.
Experiment [14] deals with U251 CNS.
Experiment [15] has as its system PC-3 prostate.
Experiment [16] deals with SK-MEL-5 melanoma.
For experiment [17], the system named is UACC-62 melanoma.
For experiment [18], the system named is SK-MEL-28 melanoma.
Experiment [19] relates to LOX IMVI melanoma.

On to `Cc1c2c(cn1Cc1ccccc1)CCc1cn[nH]c1-2`, for which the growth in experiment [1] was 117%; in experiment [2] it was 51.8%; in [3], 105%; in experiment [4], 89.3%; in experiment [5] it was 87.6%; in [6], 89.6%. In addition, the growth was 81.5% in experiment [7]; 92.7% in [8]; 107% in [9]; 99.3% in [10]; 94.5% in [11]; 92.2% in experiment [12]. Further, the growth in experiment [13] was 86.9%; in experiment [14], 89.3%; in experiment [15], 74.9%; in experiment [16], 89%; in experiment [17], 76.8%; in [18], 105%.
In the case of `CCC(O)(C(c1ccccc1)c1ccccn1)C(c1ccccc1)c1ccccn1` (configuration not stated), the growth in experiment [1] is 103%; in experiment [2], 101%; in experiment [3], 94.4%; in experiment [4] it was 120%; in experiment [5] it was 118%; in experiment [6], 95.3%. Besides, the growth in experiment [7] is 122%; in experiment [8], 92.1%; in [9], 112%; in experiment [10], 103%; in experiment [11], 102%; in [12] it was 99.4%. The growth is 108% in experiment [13]; 107% in experiment [14]; 97.4% in [15]; 106% in experiment [16]; 113% in experiment [17]; 98% in [19]. Moreover, the growth in experiment [18] is 107%.
With `Nc1ccc2c(S(=O)(=O)O)ccc(S(=O)(=O)O)c2c1`, the growth was 115% in experiment [1]; 90.6% in experiment [2]; 109% in experiment [3]; 111% in [4]; 114% in [5]; 102% in experiment [6]. Further, the growth was 105% in experiment [7]; 88.5% in [8]; 95.3% in experiment [9]; 105% in experiment [10]; 105% in experiment [11]; 92% in experiment [12]. Also, the growth in [13] was 93.5%; in [14], 99.5%; in experiment [15], 91.9%; in experiment [16], 93.5%; in experiment [17], 90.5%; in experiment [19], 98.1%. Further, the growth in experiment [18] was 116%.
As to `NS(=O)(=O)c1cnccc1-n1ccc(=O)c(S(N)(=O)=O)c1`, the growth in [1] is 106%; in experiment [2], 84.1%; in experiment [3] it was 50.1%; in [4], 94%; in experiment [5], 139%; in experiment [6], 101%. The growth in experiment [7] is 59.1%; in [8] it was 97.8%; in experiment [9] it was 115%; in experiment [10], 90.8%; in [11], 105%; in experiment [12] it was 73.8%. Besides, the growth in experiment [13] was 88.1%; in [14], 96.6%; in experiment [15], 86.5%; in experiment [16], 103%; in experiment [19], 97.1%; in experiment [18] it was 92.5%.
In the case of `COc1cc(/C=C/C(=O)c2cccc(-n3cc(-c4ccc(Cl)cc4)[nH]c3=O)c2)cc(OC)c1OC`, the growth in experiment [1] was 37.1%; in experiment [2] it was 20.9%; in [3] it was 94.2%; in experiment [4], 76.7%; in experiment [5], 53.6%; in experiment [6] it was 48.8%. The growth was 80.8% in [7]; 33.7% in experiment [8]; 67.2% in [9]; 40.3% in experiment [10]; -12% (active) in experiment [11]; 84.9% in experiment [12]. Moreover, the growth in experiment [13] was 75.5%; in experiment [14], 30.9%; in experiment [15], 47.7%; in experiment [16], 58.2%; in [17], 72.4%; in experiment [19], -47.4% (active). The growth in experiment [18] was 86.5%.
For `CC(=O)Nc1ccc(C(=O)/C=C/c2ccccc2)cc1`, the growth was 89.8% in [1]; 79.9% in experiment [2]; 104% in experiment [3]; 93.2% in [4]; 97.4% in experiment [5]; 85.4% in experiment [6]. For the same compound, the growth in experiment [7] was 104%; in experiment [8], 96.6%; in [9], 70.3%; in [10] it was 77.3%; in experiment [11] it was 44.6%; in experiment [12] it was 75.9%. Moreover, the growth is 80.5% in experiment [13]; 76.3% in experiment [14]; 84.3% in experiment [15]; 91.5% in experiment [16]; 90% in experiment [17]; 93.4% in [18].
With `O=C(/C=C/c1ccccc1)c1ccc2ccccc2c1`, the growth is 105% in experiment [1]; 56.9% in experiment [2]; 95.9% in [3]; 94.3% in experiment [4]; 96.5% in experiment [5]; 94.8% in experiment [6]. Also, the growth is 107% in experiment [7]; 99.2% in experiment [8]; 87.9% in experiment [9]; 48.5% in experiment [10]; 54.7% in experiment [11]; 107% in experiment [12]. For the same compound, the growth in experiment [13] is 99.3%; in [14], 93.2%; in [15], 90.1%; in experiment [16] it was 92%; in experiment [17], 92.6%; in [19], 89.3%. The growth in experiment [18] is 108%.
For the compound `COc1ccc(-c2nc3sc4c(c3c(=O)[nH]2)CCCC4)c2ccccc12`, the growth was 0.642% (active) in [1]; 5.12% (active) in [2]; 41.8% in experiment [3]; 10.5% in experiment [4]; 17.3% in [5]; 24.6% in experiment [6]. In addition, the growth in [7] is -18.7% (active); in experiment [8], -57.7% (active); in experiment [9] it was 56.8%; in [10] it was 6.37% (active); in experiment [11] it was -0.244% (active); in [12], -25.5% (active). Moreover, the growth was 36% in [13]; 6.38% (active) in [14]; 11.7% in [15]; 18.1% in [16]; 26.9% in experiment [19]; -5.17% (active) in experiment [18].
On to `COc1cc(/C=C/C(=O)c2cccc(-n3cc(-c4ccccc4)[nH]c3=O)c2)cc(OC)c1OC`, for which the growth is 7.58% (active) in experiment [1]; 5.48% (active) in experiment [2]; 2.69% (active) in [3]; 5.03% (active) in experiment [4]; -69.7% (active) in [5]; 17.7% in [6]. Further, the growth in [7] is 51%; in experiment [8] it was -88.8% (active); in [9] it was -13.2% (active); in [10], 0.0594% (active); in [11] it was -72% (active); in experiment [12], 34.2%. For the same compound, the growth in experiment [13] is 20.2%; in experiment [14], -78.6% (active); in experiment [15], 7.64% (active); in [16], -90.1% (active); in experiment [17] it was -86.3% (active); in [19], -85.2% (active). The growth in experiment [18] is -48.4% (active).
